Measured values: PubChem BioAssay (NCATS)
Where “and” joins values, the source holds several entries; their conditions need not be identical. Equal values may be shown once. Results filed as inconclusive are left out. Calls of active or inactive are those of the source. Calls follow the shape of the dose curve; as a rule, active = well fitted curve in the direction sought with a large enough effect; inconclusive = small, poorly fitted or top-dose-only effect, or another doubt; inactive = no such curve, though single readings can be large; an effect the other way counts as inactive or inconclusive.

Key:
[1] = Identifying Small Molecule Inhibitors of Pancreatic Cancer Stem Cells (SN12C, Spheroid) (AID 1259360); details: Potency: SN12C spheroid viability; also: potency is read from the fitted curve at half-maximal effect
In short: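 Cytotoxicity read by CellTiter-Glo luminescence after 48 h compound exposure at 37C; percent activity scaled between DMSO-treated cells and cell-free wells. Spheroid formats used cells pre-formed 14 days in stem cell media on hydrogel.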

[2] = Identifying Small Molecule Inhibitors of Pancreatic Cancer Stem Cells (A278, Adherent) (AID 1259361); also: nearly all actives have a fitted effect of over 35% in size
In short: (§1)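 Luminescent ATP readout (CellTiter-Glo) quantifies surviving cells after a 48 h drug incubation. Normalization uses DMSO wells as no inhibition and media-only wells as full inhibition; bortezomib served as positive control.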

[3] = Identifying Small Molecule Inhibitors of Pancreatic Cancer Stem Cells (Panc1, Adherent) (AID 1259362); details: Potency: viability; also: potency is read from the fitted curve at half-maximal effect
In short: as §1

[4] = P-glycoprotein substrates identified in KB-8-5-11 adenocarcinoma cell line, qHTS therapeutic library screen (AID 1346987); also: nearly all actives have a fitted effect of over 65% in size; also: potency is read from the fitted curve at half-maximal effect
In short: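 KB-8-5-11: colchicine-selected sub-line of KB-3-1 over-expressing P-gp; assay medium lacked colchicine. 72 h drug exposure at 37 degree C, CellTiter-Glo.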

[5] = NS1 protein of Zika virus - qHTS assay to identify small molecule inhibitors in human HEK 293 cells (AID 1347053); also: nearly all actives have a fitted effect of over 55% in size; also: potency is read from the fitted curve at half-maximal effect
In short: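 HEK 293 cells, seeded 20 h at 37 C, were pretreated with compound 1 h, then infected with ZIKV MR766 (MOI = 0.5) for 24 h. NS1 was read by TR-FRET with two anti-NS1 antibodies, normalized to uninfected and infected wells.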

[6] = qHTS of pediatric cancer cell lines to identify multiple opportunities for drug repurposing: Primary screen for TC32 cells (AID 1347089); also: nearly all actives have a fitted effect of over 60% in size; also: potency is read from the fitted curve at half-maximal effect
In short: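 qHTS, TC32, 48 h drug treatment, CellTiter-Glo luminescence as a proxy for metabolically active cells; primary top concentration 46 µM (MIPE 11-pt, NPC 8-pt); confirmatory 11-pt.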

[7] = qHTS of pediatric cancer cell lines to identify multiple opportunities for drug repurposing: Primary screen for DAOY cells (AID 1347090); also: nearly all actives have a fitted effect of over 55% in size; also: potency is read from the fitted curve at half-maximal effect
In short: (§2)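 Eight- or eleven-point concentration series, 48 h treatment at 37 degrees C in growth media; readout CellTiter-Glo luminescence. Potency and efficacy were taken from the concentration-response curves.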

[8] = qHTS of pediatric cancer cell lines to identify multiple opportunities for drug repurposing: Primary screen for SJ-GBM2 cells (AID 1347091); also: potency is read from the fitted curve at half-maximal effect
In short: as §2

[9] = qHTS of pediatric cancer cell lines to identify multiple opportunities for drug repurposing: Primary screen for A673 cells (AID 1347092); also: potency is read from the fitted curve at half-maximal effect; nearly all actives have a fitted effect of over 45% in size
In short: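 Luminescence from CellTiter-Glo, taken after 15 min at room temperature, served as the proxy for metabolically active cells following 48 h treatment. Both potency and efficacy were taken from curves fitted to the titration data.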

[10] = qHTS of pediatric cancer cell lines to identify multiple opportunities for drug repurposing: Primary screen for SK-N-MC cells (AID 1347093); also: potency is read from the fitted curve at half-maximal effect
In short: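 Metabolically active cells were quantified by ATP-dependent luminescence (CellTiter-Glo, 15 min at room temperature) following 48 h treatment. Cells had been plated at 500-1,000 per well and settled for 5 h beforehand.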

[11] = qHTS of pediatric cancer cell lines to identify multiple opportunities for drug repurposing: Primary screen for NB-EBc1 cells (AID 1347095); also: potency is read from the fitted curve at half-maximal effect
In short: (§3)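 Viability was measured as metabolically active cells after 48 hours of treatment, read by CellTiter-Glo luminescence. Compounds were tested at multiple final concentrations, giving concentration-response curves.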

[12] = qHTS of pediatric cancer cell lines to identify multiple opportunities for drug repurposing: Primary screen for BT-37 cells (AID 1347094); also: potency is read from the fitted curve at half-maximal effect
In short: as §3

[13] = P-glycoprotein substrates identified in KB-3-1 adenocarcinoma cell line, qHTS therapeutic library screen (AID 1346986); also: nearly all actives have a fitted effect of over 60% in size;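 also: potency is read from the fitted curve at half-maximal effect; potency is for cytotoxicity meaning loss of cell viability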
In short: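 KB-3-1 parental cells and P-gp-overexpressing KB-8-5-11 (colchicine omitted during assay) plated at 500 cells/well, dosed in dose-response, incubated 72 h at 37 degree C. CellTiter-Glo luminescence read; KB-8-5-11 also tested with tariquidar.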

SMILES	Potency [1]	IC50 (viability decrease) [2]	Potency [3]	Potency [4]	Potency [5]	Potency [6]	Potency [7]	Potency [8]	Potency [9]	Potency [10]	Potency [11]	Potency [12]	Potency [13]
CCOc1cc2ncc(C#N)c(Nc3ccc(F)c(Cl)c3)c2cc1NC(=O)C=CCN(C)C	1.48 µM (active)	20.9 µM (active)	18.7 µM (active)	10.5 µM (active)	inactive	18.6 µM (active)	0.118 µM (active)	0.935 µM (active)	0.0296 µM (active)	0.0469 µM (active)	9.35 µM (active)	–	–
COCCn1c2c([n+](Cc3cnccn3)c1C)C(=O)c1ccccc1C2=O	0.105 µM (active)	0.0066 µM (active)	inactive	–	0.0372 µM (active)	0.0658 µM (active)	0.0118 µM (active)	0.0132 µM (active)	0.0059 µM (active)	0.0118 µM (active)	0.0935 µM (active)	0.153 µM (active)	–
Cn1cc(-c2[nH]c3cc(NC(=O)[C@H](N)C4CCCCC4)cc4c3c2C=NNC4=O)cn1	4.18 µM (active)	2.64 µM (active)	–	inactive	0.332 µM (active)	2.62 µM (active)	–	0.59 µM (active)	5.9 µM (active)	–	0.59 µM (active)	–	–
COc1cc2ncn(-c3cc(OCc4ccccc4C(F)(F)F)c(C(N)=O)s3)c2cc1OC	inactive	1.48 µM (active)	–	0.935 µM (active)	–	–	0.372 µM (active)	0.662 µM (active)	0.469 µM (active)	0.469 µM (active)	4.69 µM (active)	19.3 µM (active)	–
Cc1cnc(Nc2ccc(F)cc2Cl)nc1-c1c[nH]c(C(=O)N[C@H](CO)c2cccc(Cl)c2)c1	23.5 µM (active)	11.8 µM (active)	18.7 µM (active)	23.5 µM (active)	–	inactive	7.43 µM (active)	0.264 µM (active)	0.0372 µM (active)	2.35 µM (active)	0.833 µM (active)	0.485 µM (active)	–
C1=CCOCc2cc(ccc2OCCN2CCCC2)Nc2nccc(n2)-c2cccc(c2)OCC1	inactive	2.09 µM (active)	1.87 µM (active)	3.32 µM (active)	4.18 µM (active)	14.7 µM (active)	14.8 µM (active)	3.72 µM (active)	2.35 µM (active)	–	7.43 µM (active)	12.2 µM (active)	–
C=CC(=O)Nc1cc2c(Nc3ccc(F)c(Cl)c3)ncnc2cc1C#CC(C)(C)N1CCN(C)CC1	6.62 µM (active)	6.62 µM (active)	11.8 µM (active)	16.4 µM (active)	13.2 µM (active)	–	5.9 µM (active)	2.96 µM (active)	1.48 µM (active)	–	2.96 µM (active)	3.85 µM (active)	9.2 µM (active)
C[C@@H](Oc1cc(-c2cnn(C3CCNCC3)c2)cnc1N)c1c(Cl)ccc(F)c1Cl	20.9 µM (active)	4.18 µM (active)	–	13.2 µM (active) and 16.4 µM (active) and 11.6 µM (active)	–	–	–	0.0743 µM (active)	14.8 µM (active)	2.35 µM (active)	9.35 µM (active)	–	–
COc1cc2ncnc(Nc3ccc(F)c(Cl)c3)c2cc1NC(=O)C=CCN1CCCCC1	29.6 µM (active)	16.6 µM (active)	23.5 µM (active)	inactive	–	inactive	–	8.33 µM (active)	18.7 µM (active)	–	26.4 µM (active)	24.3 µM (active)	inactive
CCCCCN(CCC12CC3CC(CC(C3)C1)C2)C(=O)NCCCc1ccncc1	inactive	–	–	16.4 µM (active)	inactive	–	–	18.7 µM (active)	18.7 µM (active)	–	20.9 µM (active)	24.3 µM (active)	–
O=C(O)[C@H](Cc1c[nH]c2ccccc12)N1C(=O)c2ccccc2C1=O	inactive	–	inactive	inactive	inactive	inactive	inactive	inactive	–	48.1 µM (active)	–	inactive	–
Cc1cc(Nc2cc(N3CCN(C)CC3)nc(C=Cc3ccccc3)n2)n[nH]1	inactive	–	–	6.05 µM (active)	21.5 µM (active)	–	42.9 µM (active)	13.6 µM (active)	10.8 µM (active)	1.52 µM (active)	4.29 µM (active)	44.4 µM (active)	–
CC(=O)OCC(=O)[C@@]1(O)[C@H](C)C[C@H]2[C@@H]3C=C(C)C4=Cc5c(cnn5-c5ccccc5)C[C@]4(C)[C@@H]3[C@@H](O)C[C@@]21C	20.9 µM (active)	–	–	inactive	11.8 µM (active)	–	11.8 µM (active)	5.26 µM (active)	2.96 µM (active)	1.18 µM (active)	3.72 µM (active)	19.3 µM (active)	inactive
O=C(NC1CCNCC1)c1[nH]ncc1NC(=O)c1c(Cl)cccc1Cl	1.05 µM (active)	–	–	inactive	3.72 µM (active)	2.34 µM (active)	1.18 µM (active)	0.833 µM (active)	0.059 µM (active)	0.526 µM (active)	1.87 µM (active)	–	0.58 µM (active)
